Reference: the supplement of paper PMC13380429

Tested on: Vero E6 infected with SARS-CoV-2
Test: inhibition of SARS-CoV-2 cytopathic effect; higher = more antiviral protection, active = above 15
Settings: 48 h

Measured: inhibition of SARS-CoV-2 cytopathic effect

O=C(CCCCCCC(=O)Nc1cccnc1)NO [pyroxamide]
inactive: 1 nM 0.71% | 8.33 nM -1.1% | 100 nM 0.72% | 833.33 nM -1.43% | 10000 nM -5.97%

N#Cc1cn([C@@H]2O[C@H](CO)[C@@H](O)[C@H]2O)c2ncnc(N)c12 [toyocamycin]
inactive: 1 nM 0.31% | 8.33 nM 2.87% | 100 nM 4.68% | 833.33 nM -0.02% | 10000 nM -0.24%

c1ccc(CN2CCC3(CCc4ccccc43)CC2)cc1
inactive: 1 nM -1.07% | 8.33 nM -1.48% | 100 nM 0.06% | 833.33 nM 1.63% | 10000 nM 0.48%
